# Source: the supplement of paper PMC8728848
# The sample as a whole holds a higher share of the strongest signals than the screen did.
# B1: CLEC5A (Homo sapiens), Q9NY25 (protein)
# chain: MNWHMIISGLIVVVLKVVGMTLFLLYFPQIFNKSNDGFTTTRSYGTVSQIFGSSSPSPNGFITTRSYGTVCPKDWEFYQARCFFLSTSESSWNESRDFCKGKGSTLAIVNTPEKLKFLQDITDAEKYFIGLIYHREEKRWRWINNSVFNGNVTNQNQNFNCATIGLTKTFDAASCDISYRRICEKNAK
# Key:
# Test in all cases: glycan array binding signal (z-score within array); higher = stronger binding
# Conditions in all cases: glycan notation: IUPAC condensed, linker removed
# [1] = target: 4d8dNeu5Ac(a2-3)Gal(b1-4)Glc
# In short: (§1)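 Glycan array data came from 3228 arrays in the Consortium for Functional Glycomics database, and only arrays with an available protein sequence were kept. Glycan names were put into IUPAC-condensed notation, and columns mapping to the same glycan were averaged. The binding signal is a within-array Z-score, averaged across arrays of one protein sequence run at different concentrations or buffers and across linkers. A negative Z-score can be read as non-binding.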
# [2] = target: 4dNeu5Ac(a2-3)Gal(b1-4)Glc
# In short: as §1
# [3] = target: Fuc(a1-2)Gal(b1-3)GlcNAc(b1-2)Man(a1-3)[Fuc(a1-2)Gal(b1-3)GlcNAc(b1-2)Man(a1-6)]Man(b1-4)GlcNAc(b1-4)GlcNAc
# In short: as §1
# [4] = target: Fuc(a1-2)Gal(b1-3)[Fuc(a1-4)]GlcNAc(b1-2)Man(a1-3)[Fuc(a1-2)Gal(b1-3)[Fuc(a1-4)]GlcNAc(b1-2)Man(a1-3)]Man(b1-4)GlcNAc(b1-4)GlcNAc
# In short: as §1
# [5] = target: Fuc(a1-2)[Gal(a1-3)]Gal(b1-3)GlcNAc
# In short: as §1
# [6] = target: Fuc(a1-2)[Gal(a1-3)]Gal(b1-4)GlcNAc(b1-3)[Fuc(a1-2)[Gal(a1-3)]Gal(b1-4)GlcNAc(b1-6)]GalNAc
# In short: as §1
# [7] = target: Fuc(a1-2)[GalNAc(a1-3)]Gal(b1-4)GlcNAc(b1-2)Man(a1-3)[Fuc(a1-2)[GalNAc(a1-3)]Gal(b1-4)GlcNAc(b1-2)Man(a1-6)]Man(b1-4)GlcNAc(b1-4)[Fuc(a1-6)]GlcNAc
# In short: as §1
# [8] = target: Fuc(a1-2)[GalNAc(a1-3)]Gal(b1-4)GlcNAc(b1-3)Gal(b1-4)GlcNAc
# In short: as §1
# [9] = target: Fuc(a1-2)[GalNAc(a1-3)]Gal(b1-4)[Fuc(a1-3)]GlcNAc(b1-3)GalNAc
# In short: as §1
# [10] = target: Fuc(a1-3)[Gal(b1-4)]GlcNAc(b1-3)[Fuc(a1-2)]Gal(b1-4)Glc
# In short: as §1
# [11] = target: Fuc(a1-4)GlcNAc
# In short: as §1
# [12] = target: Gal(b1-3)Gal(b1-4)GlcNAc(b1-2)Man(a1-3)[Gal(b1-3)Gal(b1-4)GlcNAc(b1-2)Man(a1-6)]Man(b1-4)GlcNAc(b1-4)GlcNAc
# In short: as §1
# [13] = target: Gal(b1-3)GlcNAc(a1-6)Gal(b1-4)GlcNAc
# In short: as §1
# [14] = target: Gal(b1-3)GlcNAc(b1-3)Gal(b1-4)Glc
# In short: as §1
# [15] = target: Gal(b1-3)GlcNAc(b1-3)Gal(b1-4)[Fuc(a1-3)]GlcNAc(b1-6)[Gal(b1-3)GlcNAc(b1-3)]Gal(b1-4)Glc
# In short: as §1
# [16] = target: Gal(b1-3)[Fuc(a1-4)]GlcNAc(b1-2)Man(a1-3)[Gal(b1-3)[Fuc(a1-4)]GlcNAc(b1-2)Man(a1-6)]Man(b1-4)GlcNAc(b1-4)GlcNAc
# In short: as §1
# [17] = target: Gal(b1-3)[Fuc(a1-4)]GlcNAc(b1-3)Gal(b1-4)[Fuc(a1-3)]GlcNAc
# In short: as §1
# [18] = target: Gal(b1-3)[Fuc(a1-4)]GlcNAc(b1-3)Gal(b1-4)[Fuc(a1-3)]GlcNAc(b1-6)[Gal(b1-3)[Fuc(a1-4)]GlcNAc(b1-3)]Gal(b1-4)Glc
# In short: as §1
# [19] = target: Gal(b1-3)[Neu5Ac(a2-6)]GalNAc
# In short: as §1
# [20] = target: Gal(b1-4)Glc
# In short: as §1
# [21] = target: Gal(b1-4)GlcNAc(b1-2)Man(a1-6)[GlcNAc(b1-2)Man(a1-3)]Man(b1-4)GlcNAc(b1-4)[Fuc(a1-6)]GlcNAc
# In short: as §1
# [22] = target: Gal(b1-4)GlcNAc(b1-2)Man(a1-6)[Man(a1-3)]Man(b1-4)GlcNAc(b1-4)[Fuc(a1-6)]GlcNAc
# In short: as §1
# [23] = target: Gal(b1-4)GlcNAc(b1-3)Gal(b1-4)GlcNAc(b1-2)Man(a1-3)[Gal(b1-4)GlcNAc(b1-3)Gal(b1-4)GlcNAc(b1-2)Man(a1-6)]Man(b1-4)GlcNAc(b1-4)[Fuc(a1-6)]GlcNAc
# In short: as §1
# [24] = target: Gal(b1-4)GlcNAc(b1-3)Gal(b1-4)GlcNAc(b1-3)Gal(b1-4)GlcNAc
# In short: as §1
# [25] = target: Gal(b1-4)GlcNAc(b1-3)Gal(b1-4)GlcNAc(b1-3)Gal(b1-4)GlcNAc(b1-3)Gal(b1-4)GlcNAc(b1-2)Man(a1-3)[Gal(b1-4)GlcNAc(b1-3)Gal(b1-4)GlcNAc(b1-3)Gal(b1-4)GlcNAc(b1-3)Gal(b1-4)GlcNAc(b1-2)Man(a1-6)]Man(b1-4)GlcNAc(b1-4)[Fuc(a1-6)]GlcNAc
# In short: as §1
# [26] = target: Gal(b1-4)GlcNAc(b1-3)Gal(b1-4)GlcNAc(b1-3)Gal(b1-4)GlcNAc(b1-3)Gal(b1-4)GlcNAc(b1-3)Gal(b1-4)GlcNAc(b1-2)[Gal(b1-4)GlcNAc(b1-3)Gal(b1-4)GlcNAc(b1-3)Gal(b1-4)GlcNAc(b1-3)Gal(b1-4)GlcNAc(b1-3)Gal(b1-4)GlcNAc(b1-6)]Man(a1-6)[Gal(b1-4)GlcNAc(b1-3)Gal(b1-4)GlcNAc(b1-3)Gal(b1-4)GlcNAc(b1-3)Gal(b1-4)GlcNAc(b1-3)Gal(b1-4)GlcNAc(b1-2)Man(a1-3)]Man(b1-4)GlcNAc(b1-4)[Fuc(a1-6)]GlcNAc
# In short: as §1
# [27] = target: Gal(b1-4)GlcNAc(b1-3)[Fuc(a1-3)GlcNAc(b1-6)]Gal(b1-4)Glc
# In short: as §1
# [28] = target: Gal(b1-4)GlcNAc(b1-3)[Fuc(a1-3)[Gal(b1-4)]GlcNAc(b1-6)]Gal(b1-4)Glc
# In short: as §1
# [29] = target: Gal(b1-4)GlcNAc(b1-6)[Gal(b1-3)]GalNAc
# In short: as §1
# [30] = target: Gal3S(b1-3)[Fuc(a1-4)]GlcNAc
# In short: as §1
binder,measurement,setting,value
B1,glycan array binding signal (z-score),[1],-0.32
same,glycan array binding signal (z-score),[2],-0.32
same,glycan array binding signal (z-score),[3],0.119
same,glycan array binding signal (z-score),[4],0.282
same,glycan array binding signal (z-score),[5],-0.016
same,glycan array binding signal (z-score),[6],2
same,glycan array binding signal (z-score),[7],0.189
same,glycan array binding signal (z-score),[8],0.56
same,glycan array binding signal (z-score),[9],2.38
same,glycan array binding signal (z-score),[10],-0.32
same,glycan array binding signal (z-score),[11],11.1
same,glycan array binding signal (z-score),[12],2.62
same,glycan array binding signal (z-score),[13],-0.327
same,glycan array binding signal (z-score),[14],-0.282
same,glycan array binding signal (z-score),[15],-0.154
same,glycan array binding signal (z-score),[16],1.69
same,glycan array binding signal (z-score),[17],-0.037
same,glycan array binding signal (z-score),[18],-0.32
same,glycan array binding signal (z-score),[19],-0.023
same,glycan array binding signal (z-score),[20],-0.243
same,glycan array binding signal (z-score),[21],-0.031
same,glycan array binding signal (z-score),[22],4.98
same,glycan array binding signal (z-score),[23],0.05
same,glycan array binding signal (z-score),[24],0.076
same,glycan array binding signal (z-score),[25],1.88
same,glycan array binding signal (z-score),[26],0.25
same,glycan array binding signal (z-score),[27],-0.199
same,glycan array binding signal (z-score),[28],-0.031
same,glycan array binding signal (z-score),[29],-0.196
same,glycan array binding signal (z-score),[30],0.015
